NADH coupling = inhibitors of enzymes used to reach an NAD/NADH endpoint. coupled PK/LDH NADH assays, four targets. AID 774. IC50, µM (doses to about 10 µM), for inactives: at the top dose inhibition. 65,000 tested, 0.02% active;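 active = single-dose screening hits from any of four coupled enzyme assays that gave an IC50 when retested across doses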;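 note: the DPM-DC format reads NADH fluorescence rather than 340 nm absorbance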
Fluor 339 460 = intrinsic fluorescence of library compounds, ex339/em460 – biochemical, MLSMR library, data from DPM-DC assay, artefact control, profiling panel; compound autofluorescence, ex339/em460 nm, NADH buffer; active compounds read high; 1 = no-compound wells, NADH background; fluorescence fold increase at 10 µM; 65,000 tested, 5.5% active;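 active = at 10 µM, mean starting fluorescence two-fold or more over control wells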;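 note: signal is the first read of a kinetic run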
Spn MK inh = inhibitors of Streptococcus pneumoniae mevalonate kinase; purified MK, PK/LDH-coupled NADH absorbance 340 nm; inhibition, % at 10 µM; 65,000 tested, 0.48% active; AID 555;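 active = ranked among the strongest by inhibition in the single 10 µM screen, a fixed top-ranked set picked for dose follow-up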
Abs 340nm = compounds absorbing at 340 nm; fold change at 10 µM; 65,000 tested, under 10 active; AID 708; compound absorbance at 340 nm, fold over control;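 active = at 10 µM dose, initial 340 nm absorbance at least 2 fold that of control wells; inactive = change under 2 fold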;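 note: initial absorbance extrapolated from kinetic A340 decline of NADH oxidation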
Spn PMK inh = inhibitors of Streptococcus pneumoniae phosphomevalonate kinase | purified PMK, PK/LDH-coupled NADH absorbance 340 nm | inhibition, % at 10 µM | 65,000 tested, 0.49% active;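 active = top-ranked compounds by inhibition in the single 10 µM screen, taking a fixed number of the strongest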;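 note: 0% = full reaction with DMSO carrier and 100% = background rate without enzyme reaction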
Spn DPM-DC inh = blocks S. pneumoniae diphosphomevalonate decarboxylase | purified DPM-DC, PK/LDH coupled NADH fluorescence | calls only at 10 µM | 65,000 tested, 0.49% active | AID 556;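 active = the 320 compounds with the highest percent inhibition in the single-dose primary screen, excluding strongly autofluorescent ones, cut at about 32% in these data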;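 note: kinetic rate of NADH fluorescence loss reporting ADP formed by the decarboxylase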
Numbers without * were called inactive; i = inactive; / = no result shown; + = active, no number; [ ] = remark or other dose. Sampled rows, rich in hits. Any-hit rate of the full collection: about 6.5%.

SMILES	NADH coupling	Fluor 339 460	Spn MK inh	Abs 340nm	Spn PMK inh	Spn DPM-DC inh
CCOC(=O)c1cc2c(=O)n3cccc(C)c3nc2n(CCc2ccccc2)c1=N	3%	2.3*	4	0.98	5	+[fluoresces]
Cc1cc(=O)oc2cc(OC(C)C)ccc12	5%	2.1*	6	1.1	3	/
COC(=O)C1=C(NC(=O)c2ccc(C)c(C)c2)CCS1	5%	2.7*	0	1	16	i
Cc1ccc(C(=O)NCCCN2CCOCC2)cc1N1CCCC1=O	4%	1.1	0	1	11	i
O=C(CSc1nnc(-c2ccccc2)o1)N1CCN(c2ccccc2)CC1	3%	1	15	0.98	1	i
Cc1ccc2nc3c(c(N)c2c1)CCN3c1ccccc1	2%	3.7*	1	1.1	3	/
N/C(=N\S(=O)(=O)c1ccc(Cl)s1)c1ccccc1	1%	1.1	4	1.1	0	i
CCOC(=O)N1CCC(NC(=O)CN2C(=O)CCSc3ccccc32)CC1	2%	1	11	0.98	4	i
COc1ccc(C(=O)Nc2cccc3c2C(=O)NC3=O)cc1S(=O)(=O)N1CCOCC1	14%	1.5	4	1.1	25*	i
Oc1oc(-c2ccco2)nc1C=Nc1ccccc1	4%	1	6	1.1	5	i
CCOc1ccc(-c2nc(C#N)c(N3CCN(C)CC3)o2)cc1	2%	2.9*	6	1	1	/
CCCCn1c(=NC(C)=O)c(C#N)cc2c(=O)n3cccc(C)c3nc21	8%	3.9*	8	1.1	8	/
O=C(Nc1ccc(-c2nc3ncccc3o2)cc1)c1ccc(Br)o1	7%	2	8	1.1	0	/
CCS(=O)(=O)N1CCc2cc(OC)c(OC)cc2C1	2%	1.1	6	1	0	i
CCOc1cc(C2NC(=O)NC(O)(C(F)(F)F)C2C(=O)c2ccc(OC)cc2)ccc1O (stereo not drawn)	4%	1	8	1	3	i
Fc1ccc2[nH]c3c(N4CCN(c5ccccc5)CC4)ncnc3c2c1	1%	1.3	0	1.1	2	i
Cc1cc(NC(=O)c2cc(S(=O)(=O)N3CCCCC3)ccc2C)n(-c2ccccn2)n1	0%	1.1	0	1	0	i
CCOC(=O)c1ccc(NC(=O)NC2CCN(CC(=O)NCc3ccc4c(c3)OCO4)CC2)cc1	5%	1.1	4	1	11	i
Cn1c(=O)c2c(nc(N3CCOCC3)n2C)n(C)c1=O	9%	1.1	0	1	26*	i
COC(=O)c1ccccc1NC(=O)n1cc(C)cn1	4%	3.6*	8	1.1	0	/
CCOC(=O)N1CCN(C(=O)c2cc3c(=O)[nH]c4ccccc4c3s2)CC1	13%	3.7*	9	1.1	17	/
CC(C)c1nc2oc3c(NCC4CCCO4)ncnc3c2c2c1CCC2 (stereo not drawn)	10%	2.4*	4	1.1	12	i
CCOC(=O)c1cnn2c(C)cc(-c3ccccc3)nc12	9%	3.7*	6	1.1	12	/
Cc1c(C(=O)O)cnc2cc(-c3ccc(Cl)cc3)nn12	7%	2.1*	9	1.1	4	/
N#Cc1nc(COc2ccccc2)oc1NCCN1CCOCC1	4%	1.1	5	1	17	i
SMILES	NADH coupling	Fluor 339 460	Spn MK inh	Abs 340nm	Spn PMK inh	Spn DPM-DC inh
Cc1ccc(C)c(S(=O)(=O)C(C#N)c2nc3ccccc3nc2N2CCCC2)c1 (stereo not drawn)	3%	3.4*	5	1	0	/
CC(C)NCC(O)Cn1c2c(c3ccccc31)CCc1c-2cnn1-c1ccccc1 (stereo not drawn)	10%	3.9*	9	1.1	10	/
N#Cc1nc(Cc2ccccc2)oc1N1CCC(Cc2ccccc2)CC1	0%	1.1	1	1	0	i
Cc1cccc(N2CCN(C(=O)c3cn(C)c(=O)c4c3c3ccccc3n4C)CC2)c1C	6%	1.9	0	1	15	i
Cc1ccc(CNc2oc(-c3ccco3)nc2C#N)cc1	5%	2.1*	7	1	3	/
CN1C(=O)c2ccccc2N(C)C1c1cccs1 (stereo not drawn)	6%	3.9*	5	0.98	7	/
COc1ccc2[nH]c(=O)c(CN(C(=O)c3ccccn3)C3CCCCC3)cc2c1	13%	2.9*	5	1	10	i
COc1ccc2nc3oc(C(=O)N4CCN(c5ccccc5F)CC4)cc3cc2c1	2%	1.4	0	1	7	i
CCCC(=O)Nc1cc(OC)c(OC)cc1C(=O)O	0%	1.2	0	1.1	0	i
Cc1nc2oc3ccccc3c(=O)c2c(=O)n1Cc1ccccc1	4%	1.1	8	0.98	5	i
Cc1ccc2oc(=O)c3cnn(CC(=O)NC4CCN(Cc5ccccc5)CC4)c3c2c1	14%	0.95	3	1	5	+
C/C=C(\C)CN1CCN(c2cc(C)ccc2C)CC1	12%	1.1	36	1.1	0	i
O=C(NCCN1CCCC1)c1ccc(CS(=O)(=O)c2c(Cl)cccc2Cl)o1	3%	1.1	0	1	8	i
CCCc1nc(SCC(=O)c2ccc(OC)cc2)c2c(=O)n(C)c(=O)n(C)c2n1	6%	1.1	11	1	7	i
COC(=O)c1c(C)cc(C)n2c1nc1ccccc12	16%	3.5*	12	1	20	/
CC(C)C[C@H](N)c1nnc(S(=O)(=O)Cc2ccc(F)cc2)o1	5%	1.1	10	1	5	i
N#Cc1nc(-c2ccco2)oc1NCc1ccc(F)cc1	15%	3.3*	11	1	10	i
COc1ccc2oc(=O)cc(C)c2c1	5%	2.6*	0	1	16	i
COCCn1cnnc1SCC(=O)c1ccc(S(=O)(=O)N2CCCC2)cc1	4%	1.2	0	1	11	i
CN(CCc1ccccn1)Cc1ccc(Cl)cc1Cl	15%	1.2	44*	1.1	0	i
Cc1cc(C)nc(N2CCC(C(=O)Nc3nnc(C)s3)CC2)n1	8%	1.5	6	0.99	10	i
COc1ccc(CNC(=O)c2cc3c(=O)n4ccccc4nc3n(Cc3ccco3)c2=N)cc1	2%	1.3	1	0.99	5	i
COCCn1nnnc1C(c1ccc(OC)c(OC)c1)N1CCN(c2nc3ccccc3s2)CC1 (stereo not drawn)	4%	1.1	7	0.98	/	i

Screens from PubChem BioAssay.
